Compound activity (PubChem BioAssay)
ABCB6 inh 2 = ABCB6 transporter inhibitors, primary screen, K562-ABCB6 cells, flow cytometry, MLPCN library. ATP-binding cassette sub-family B member 6 (Homo sapiens), Q9NP58. K562-ABCB6 porphyrin accumulation, 1 h; hits give low values. fluorescence ratio to DMSO, % at 10 µM. 360,000 compounds, 0.19% hits;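 active means fluorescence ratio to DMSO below 75%, the collection mean minus 3 SD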;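 further: signal is porphyrin accumulated inside mitochondria; lower ratio means ABCB6 inhibition with less porphyrin fluorescence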
GSIS activator = GLuc luminescence reporter in INS-1E cells, primary screen for activators of glucose-dependent secretion of insulin | INS-1E GLuc reporter insulin secretion, 2-3 h | AID 743287, 2014 | activation, % at 16.6 µM | 370,000 compounds, 0.61% hits;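 active means lowest replicate activation of at least 40%, so every replicate reaches that level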
ARNT-TACC3 inh = disruptors of ARNT/TACC3 protein interaction, primary screen, biochemical, AlphaScreen, single concentration | Transforming acidic coiled-coil-containing protein 3 (Homo sapiens), Q9Y6A5 | AlphaScreen His-ARNT PAS-B/GST-TACC3 binding, luminescence; TACC3 fragment carries E629A point mutation | inhibition, % at 9.99 µM | 390,000 compounds, 0.66% hits | AID 623870, 2012;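 active means mean inhibition of replicates at least 50% and at least half of replicates each reaching 50%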
NRP1-CendR mod = modulators of CendR peptide binding to NRP-1, primary screen, biochemical, fluorescence polarization, uHTS; Neuropilin-1 (Homo sapiens), O14786; 360,000 compounds, 0.85% hits; inhibition, % at 25 µM; FAM-RPARPAR peptide binding to NRP-1;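 active means inhibition or corrected inhibition above about 18%, plus a signal ratio from 0.5 to 1.5, limit read from the data, passing the limit was not always enough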
Target sequence (O14786 whole entry, looked up): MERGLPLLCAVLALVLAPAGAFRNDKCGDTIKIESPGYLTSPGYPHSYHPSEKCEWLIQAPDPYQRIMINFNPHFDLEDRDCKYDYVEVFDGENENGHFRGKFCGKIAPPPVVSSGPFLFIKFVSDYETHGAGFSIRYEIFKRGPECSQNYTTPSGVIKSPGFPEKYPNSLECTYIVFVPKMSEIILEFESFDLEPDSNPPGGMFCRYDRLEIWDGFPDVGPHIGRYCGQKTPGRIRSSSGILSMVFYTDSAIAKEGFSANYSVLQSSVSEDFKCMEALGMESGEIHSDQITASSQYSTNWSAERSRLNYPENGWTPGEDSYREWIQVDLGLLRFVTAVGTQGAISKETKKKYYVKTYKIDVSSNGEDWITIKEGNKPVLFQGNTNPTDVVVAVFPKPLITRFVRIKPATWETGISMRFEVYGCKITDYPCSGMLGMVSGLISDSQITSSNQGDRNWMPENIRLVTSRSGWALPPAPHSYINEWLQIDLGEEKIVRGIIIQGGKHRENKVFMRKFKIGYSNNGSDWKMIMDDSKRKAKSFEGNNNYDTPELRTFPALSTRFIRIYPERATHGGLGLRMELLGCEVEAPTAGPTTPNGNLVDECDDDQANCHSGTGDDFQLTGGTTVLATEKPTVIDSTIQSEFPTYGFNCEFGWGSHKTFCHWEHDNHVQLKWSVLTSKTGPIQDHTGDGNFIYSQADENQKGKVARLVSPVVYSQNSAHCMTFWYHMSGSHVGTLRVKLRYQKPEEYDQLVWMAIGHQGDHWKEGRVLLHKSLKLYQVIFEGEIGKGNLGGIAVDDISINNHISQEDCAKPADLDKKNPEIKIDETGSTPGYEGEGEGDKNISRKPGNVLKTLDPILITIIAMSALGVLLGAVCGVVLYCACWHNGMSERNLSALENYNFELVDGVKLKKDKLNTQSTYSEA
hiPSC survival = enhancers of single-cell hiPSC survival, primary screen, ATPlite luminescence; 100% = ROCK inhibitor wells, 0% = DMSO; survival enhancement, % at 20 µM; 360,000 compounds, 0.044% hits; AID 602274, 2012; in the data active means survival enhancement above about 18%;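 further: cells exposed to compounds for 16 hours before the ATP read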
Of the large screens only hits and unclear results are named; the others gave an inactive call; ! = a repeat was not active. Hits are enriched below; roughly 1.8% of the tested compounds scored in any of these assays.

CCC(=O)N1CC[C@H]2[C@H](CO)Nc3ccc(-c4cccc(C#N)c4)cc3[C@H]21	none (no result: ABCB6 inh 2, NRP1-CendR mod, hiPSC survival)
CN=c1scc(-c2cccs2)n1/N=C/c1ccc(O)c(O)c1O	ARNT-TACC3 inh 60
COc1ccccc1NC(=S)Nc1cccc2cnccc12	ARNT-TACC3 inh 76 (no result: GSIS activator)
O=C(Nc1cccc(S(=O)(=O)N2CCCCC2)c1)c1ccc([N+](=O)[O-])o1	NRP1-CendR mod 36
CNC[C@@H]1Oc2ccc(NC(=O)NC(C)C)cc2C(=O)N([C@@H](C)CO)C[C@H]1C	none (no result: ABCB6 inh 2, NRP1-CendR mod, hiPSC survival)
COc1ccc2c3c([nH]c2c1)[C@H](CO)N(C(=O)C1CCOCC1)CC31CN(Cc2nccs2)C1	none (no result: ABCB6 inh 2, ARNT-TACC3 inh, NRP1-CendR mod, hiPSC survival)
CC(Cc1ccccn1)NC(=O)c1ccc(OC2CCN(Cc3ccccn3)CC2)cc1 (centres undefined)	none
CO[C@@H](C(=O)N(C)C[C@H]1OCc2ccccc2-c2c(n(C)c3ccccc23)C(=O)N([C@@H](C)CO)C[C@@H]1C)c1ccccc1	none (no result: ABCB6 inh 2, ARNT-TACC3 inh, NRP1-CendR mod, hiPSC survival)
S=c1[nH]nc(-c2ccccn2)n1/N=C/c1ccc(-c2ccccc2Cl)o1	ARNT-TACC3 inh 55.8
CC(C)Nc1nc(NC(C)C)nc(N(C)N)n1	ARNT-TACC3 inh 59.2 (no result: GSIS activator)
N#CCCN1CCN(CCC#N)CC1	none (no result: GSIS activator)
CC(C)NC(=O)N(C)C[C@@H]1Oc2ccc(N(C)C)cc2CC(=O)N([C@H](C)CO)C[C@H]1C	ARNT-TACC3 inh 48 (no result: ABCB6 inh 2, NRP1-CendR mod, hiPSC survival)
CC(Oc1cccc(Br)c1)C(=O)NNC(=O)c1ccccn1 (centres undefined)	none (no result: GSIS activator, ARNT-TACC3 inh)
COc1ccc(OCC(=O)NNC(=O)Cn2c(=O)cnc3ccccc32)cc1	GSIS activator 76.0 (no result: ARNT-TACC3 inh)
CCCNC(=O)N(C)C[C@@H]1Oc2ncc(C3=CCCCC3)cc2C(=O)N([C@@H](C)CO)C[C@@H]1C	none (no result: ABCB6 inh 2, ARNT-TACC3 inh, NRP1-CendR mod, hiPSC survival)
CN(C1=C(NC(=O)c2ccccc2)C(=O)c2ccccc2C1=O)C1CCS(=O)(=O)C1 (centres undefined)	NRP1-CendR mod 45 (no result: ARNT-TACC3 inh)
CC1(C)Cc2ccccc2C(Nn2cnnc2)=N1	none
CC(=O)Nc1ccc(NC(=O)CNC(=O)c2sc3ccccc3c2Cl)cc1	none
CN(CCOc1ccc(Cl)cc1)c1ccc(S(=O)(=O)N2CCCCC2)cn1	NRP1-CendR mod 18.7 (no result: GSIS activator)
CCCCCCSc1cc(-c2nc3cc(C)ccn3c2NCCCC)ccc1OC	none
O=C(O)C1=C[C@@H](C2CCCC2)C[C@@H](OCCCCO)O1	ARNT-TACC3 inh 61.1 (no result: ABCB6 inh 2, GSIS activator, NRP1-CendR mod, hiPSC survival)
COc1ccccc1NC(=S)NNC(=O)c1nn(C)cc1Cl	ARNT-TACC3 inh 56.8 (no result: GSIS activator)
CCOC(=O)Nc1nnc(-c2cccc(OC)c2)s1	NRP1-CendR mod 25.8 (no result: GSIS activator, ARNT-TACC3 inh)
Cc1nn(-c2ccccc2)c2nc(C(F)F)cc(C(F)F)c12	GSIS activator 70
Clc1ccc(OCCn2ccnc2)c(Cl)c1	GSIS activator 49
CCn1c(SCC(=O)OC)nc2sc3c(c2c1=O)CC(C)(C)OC3	GSIS activator 74.3
CCc1cc2c(=O)c(-c3nc4ccccc4n3C)coc2c(CN2CCN(C)CC2)c1O	NRP1-CendR mod 22 (no result: GSIS activator)
CCN(CC)C(=O)c1sc2nc(Cc3ccccc3)[nH]c(=O)c2c1C	none
N=c1n(CCN2CCCCC2)c2ccccc2n1CC(O)COc1ccccc1 (centres undefined)	GSIS activator 42
COc1ccc(C(=O)Nc2nnc(C3=COCCO3)o2)cc1OC	ARNT-TACC3 inh 37.1
CN1C(=O)c2cc(NC(=O)c3cccs3)ccc2OC[C@H]2O[C@@H](CC(=O)N3CCCCC3)CC[C@@H]21	none (no result: ABCB6 inh 2, NRP1-CendR mod, hiPSC survival)
C=CCC1NS(=O)(=O)OCC1NC(=O)OCC(Cl)(Cl)Cl (centres undefined)	none
COc1cccc(-c2ccc3c(c2)[C@@H]2[C@@H](CCN2C(=O)c2ccc(F)cc2)[C@H](CO)N3)c1	none (no result: ABCB6 inh 2, NRP1-CendR mod, hiPSC survival)
COc1cccc(-c2ccc3c(c2)[C@@H]2[C@@H](CCN2Cc2ccccc2OC)[C@@H](CO)N3)c1	none (no result: ABCB6 inh 2, NRP1-CendR mod, hiPSC survival)
Cc1ccc(C(=O)C(C)Sc2nnc(N)s2)cc1 (centres undefined)	none
COc1cccc(C(NC(C)=O)c2nc(-c3ccc(C)c(C)c3)cs2)c1 (centres undefined)	NRP1-CendR mod 34.4 (no result: GSIS activator, ARNT-TACC3 inh)
COc1ccccc1Nc1nnc(SCc2nnc(-c3cc(OC)c(OC)c(OC)c3)o2)s1	none
CC(Sc1ccc2ccccc2c1)C(=O)NC(N)=O (centres undefined)	none
CCOc1ccc(CCNC(=O)CSC(=S)N2CCCC2)cc1OCC	GSIS activator 41
COC(=O)C1C(=O)NC(SC)=C(C#N)C1c1ccccc1 (centres undefined)	GSIS activator 40
CCOC(=O)c1cc(CC)sc1NC(=O)COC(=O)c1cnccn1	GSIS activator 69
O=c1c2ccccc2nc(-c2ccco2)n1/N=C/c1ccccc1O	GSIS activator 69
C[C@@H]1CCCCO[C@@H](CN(C)S(=O)(=O)c2ccccc2)[C@H](C)CN([C@@H](C)CO)C(=O)c2cc(NS(=O)(=O)c3ccc(Cl)cc3)ccc2O1	none (no result: ABCB6 inh 2, NRP1-CendR mod, hiPSC survival)
O=C(Nc1ccc(S(=O)(=O)N2CCOCC2)cc1)c1ccc(=O)[nH]c1	GSIS activator 43 (no result: ABCB6 inh 2, ARNT-TACC3 inh, NRP1-CendR mod, hiPSC survival)
CN(C)c1cc(C(F)(F)F)nc(-c2ccccn2)n1	none (no result: GSIS activator)
CC1(C)CC(=O)C(C2C3=C(CC(C)(C)CC3=O)Oc3ccccc32)C(=O)C1 (centres undefined)	none
NNC(=O)c1[nH]c2ccc([N+](=O)[O-])cc2c1-c1ccccc1	NRP1-CendR mod 23.6
CC(=NNC(=O)c1ccncc1)c1ccc(O)cc1O	ARNT-TACC3 inh 85
C=C(C)C1Cc2c(C)nn(-c3ccccn3)c2C1 (centres undefined)	none (no result: GSIS activator)
Cc1ccc(S(=O)(=O)N(C)C[C@H]2Oc3ccc(NS(C)(=O)=O)cc3C(=O)N([C@H](C)CO)C[C@H]2C)cc1	none (no result: ABCB6 inh 2, NRP1-CendR mod, hiPSC survival)
CCCC(=O)Nc1ccc2c(c1)C(=O)N(C)C[C@H](OC)[C@H](C)CN(Cc1nccs1)[C@H](C)CO2	none (no result: ABCB6 inh 2, NRP1-CendR mod, hiPSC survival)
O=C(O)CN1C(=O)/C(=C\c2cn(-c3ccccc3)nc2-c2ccccc2)SC1=S	ARNT-TACC3 inh 46 (no result: GSIS activator)
CCN(CC)CCC(c1ccc(N(C)C)cc1)c1c(O)cc(OC)cc1OC (centres undefined)	ARNT-TACC3 inh 30
